Rows were chosen to be rich in hits. Some 2.9% of all compounds tested hit in one or more screens of this group.
N-glyco inh – blocks N-linked glycosylation in D54 reporter cells. D54 ERlucT glycosylation luciferase reporter, 24 h; percent of 100 nM tunicamycin response. reporter increase, % at 12.5 µM. actives 0.23% (n = 360,000). AID 588692;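 active = mean luciferase reporter signal, scaled so untreated is 0 and the glycosylation-blocking control 100, at or above a set limit in every replicate; inconclusive = mean reaches the limit but not every replicate does; inactive = mean below the limit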;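 note: luciferase carries N-glycosylation sites so blocking glycosylation raises the light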
PfHsp90 set2 – reduces growth (ATP signal) of yeast expressing P. falciparum Hsp90 | S. cerevisiae expressing PfHsp90, BacTiter-Glo ATP, 48 h; yeast lacking PDR1 and PDR3 efflux regulators | inhibition, % at 9.4 µM | actives 0.32% (n = 310,000) | AID 504621;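 active = every replicate shows inhibition above about 80%, whatever the replicate mean, limit read from the data; inconclusive = mean inhibition reaches the set limit but some replicate falls short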
NSD2 inh – NSD2 (human) methyltransferase inhibition; NSD2 peptide methylation, AlphaScreen, 120 min; inhibition, % at 12.5 µM; actives 0.54% (n = 310,000); AID 743445; in the data active = inhibition above about 50%
Target sequence (O96028 whole entry, looked up): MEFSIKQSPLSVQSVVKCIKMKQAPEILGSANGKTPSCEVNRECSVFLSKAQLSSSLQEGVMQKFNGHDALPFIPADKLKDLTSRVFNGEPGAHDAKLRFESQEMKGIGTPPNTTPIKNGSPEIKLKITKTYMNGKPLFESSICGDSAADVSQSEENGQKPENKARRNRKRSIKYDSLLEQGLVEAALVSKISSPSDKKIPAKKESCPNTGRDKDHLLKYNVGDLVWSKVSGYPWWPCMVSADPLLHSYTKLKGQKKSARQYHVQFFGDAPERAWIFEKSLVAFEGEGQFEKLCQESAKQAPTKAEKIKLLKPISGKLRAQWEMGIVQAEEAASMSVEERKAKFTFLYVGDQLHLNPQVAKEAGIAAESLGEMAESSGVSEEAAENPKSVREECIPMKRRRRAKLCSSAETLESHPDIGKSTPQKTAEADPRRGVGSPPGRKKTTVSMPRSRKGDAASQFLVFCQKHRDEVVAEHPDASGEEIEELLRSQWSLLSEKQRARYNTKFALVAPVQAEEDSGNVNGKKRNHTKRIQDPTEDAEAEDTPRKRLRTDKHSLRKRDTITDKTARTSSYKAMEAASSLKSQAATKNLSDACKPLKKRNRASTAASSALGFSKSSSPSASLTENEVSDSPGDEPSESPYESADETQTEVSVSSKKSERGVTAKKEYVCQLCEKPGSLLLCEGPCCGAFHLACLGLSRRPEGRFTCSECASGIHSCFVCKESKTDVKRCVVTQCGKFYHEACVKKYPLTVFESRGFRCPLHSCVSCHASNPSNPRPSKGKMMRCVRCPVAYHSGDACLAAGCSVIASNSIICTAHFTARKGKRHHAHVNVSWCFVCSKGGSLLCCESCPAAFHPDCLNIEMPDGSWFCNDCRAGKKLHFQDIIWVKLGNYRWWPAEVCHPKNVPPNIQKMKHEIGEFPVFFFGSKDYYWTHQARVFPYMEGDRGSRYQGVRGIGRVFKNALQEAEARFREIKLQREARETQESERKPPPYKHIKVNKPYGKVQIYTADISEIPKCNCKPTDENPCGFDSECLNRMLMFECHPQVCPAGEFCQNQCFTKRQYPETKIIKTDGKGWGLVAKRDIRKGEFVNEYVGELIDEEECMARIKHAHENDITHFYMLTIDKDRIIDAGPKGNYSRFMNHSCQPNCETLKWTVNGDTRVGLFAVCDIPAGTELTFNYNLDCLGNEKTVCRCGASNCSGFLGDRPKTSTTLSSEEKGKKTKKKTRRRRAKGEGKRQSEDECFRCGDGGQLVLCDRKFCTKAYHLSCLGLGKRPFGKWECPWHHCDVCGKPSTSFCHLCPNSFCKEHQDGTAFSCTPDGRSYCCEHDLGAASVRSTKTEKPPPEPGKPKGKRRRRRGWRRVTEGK
MITF TRPM1 HTS – activators of MITF-driven TRPM1 promoter activity in SK-MEL-5 cells; SK-MEL-5 TRPM1-promoter luciferase, 24 h; % of positive control, neutral wells = 0; activation, % at 12.5 µM; actives 0.75% (n = 300,000);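 active = mean activation of at least 80% with every replicate also reaching 80%; inconclusive = mean reaches 80% but some replicate falls short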
Wnt act – activators of Wnt/beta-catenin signaling. actives 1.2% (n = 300,000). activation, % at 9.35 µM. Wnt/beta-catenin reporter cell assay, activator, plate reader; in the data active = activation above about 30%, passing the limit was not always enough; inconclusive = no clear call, values can overlap the other calls
MITF TRPM1 inh – reduces MITF-dependent TRPM1 promoter luciferase signal; SK-MEL-5 TRPM1 promoter luciferase, 24 h; inhibition, % at 12.5 µM; actives 0.83% (n = 330,000); AID 488899;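 active = mean inhibition across replicates of 60% or more, whatever share of single replicates reaches that level; inconclusive = some that reach 60%, reason not given; inactive = mean inhibition across replicates below 60%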
Each line names hits and unclear results; the compound was inactive in the other large screens.

O=c1c2ccccc2oc2ccc(-c3ccc4cc[nH]c4c3)cc12	MITF TRPM1 HTS 104 (no result: NSD2 inh, Wnt act)
CCC(=O)Nc1sc2c(c1C(N)=O)CCN(Cc1ccccc1)C2	Wnt act 39 (no result: NSD2 inh, MITF TRPM1 HTS, MITF TRPM1 inh)
CCOc1ccc(NC(=O)CN2C(=O)NC(CCSC)C2=O)cc1 (stereo unspecified)	none (no result: PfHsp90 set2)
COc1ccc2oc3ccccc3c(=O)c2c1	Wnt act 33 (no result: NSD2 inh)
O=C(c1ccc(Br)cc1)C(CN1CCOCC1)c1ccccc1 (stereo unspecified)	PfHsp90 set2 98
O=C(NCCc1nc2ccccc2n1CCOc1cc(F)ccc1F)C1CCCCC1	none (no result: N-glyco inh, PfHsp90 set2, MITF TRPM1 HTS, Wnt act, MITF TRPM1 inh)
CC(C)(C)c1ccc(NC(=O)C(=O)C2C(=O)Nc3ccccc32)cc1 (stereo unspecified)	none
O=C(Nc1ccc(F)cc1)/C(Cl)=C/c1ccccc1	MITF TRPM1 HTS 84
O=C(N[C@@H](Cc1cccnc1)C(=O)N1CCC[C@H]1C(=O)NCc1ccccc1)c1ccc(Cl)cc1Cl	none (no result: N-glyco inh, PfHsp90 set2, NSD2 inh, MITF TRPM1 HTS, MITF TRPM1 inh)
COCC(=O)Nc1nc2ccc(C)cc2s1	Wnt act 40
CCOC(=O)c1ccc(NC(=O)C2C3CCC(C3)C2C(=O)O)cc1 (stereo unspecified)	none
c1cncc(Oc2ccc(NCCc3c[nH]c4ccccc34)cc2)c1	none (no result: N-glyco inh, PfHsp90 set2, NSD2 inh, MITF TRPM1 HTS, MITF TRPM1 inh)
CCc1c(-c2cccc(Br)c2)ncn1CCc1ccccc1OC	none (no result: N-glyco inh, PfHsp90 set2, NSD2 inh, MITF TRPM1 HTS, MITF TRPM1 inh)
CC(C)c1cc(C(=O)NC2CCCCC2)no1	none (no result: Wnt act)
COc1ccccc1NC(=O)COC(=O)c1c(NC(C)=O)sc(C)c1C	none (no result: PfHsp90 set2, MITF TRPM1 HTS, MITF TRPM1 inh)
CCCCN1C(=O)C(CC(=O)NC2CCCC2)CC(C(=O)N(C(C)C)C(C)C)=C1C (stereo unspecified)	none (no result: PfHsp90 set2, NSD2 inh, MITF TRPM1 HTS, MITF TRPM1 inh)
O=C(Nc1nc2c(F)cc(F)cc2s1)c1ccco1	Wnt act 46 (no result: NSD2 inh, MITF TRPM1 HTS, MITF TRPM1 inh)
COc1cc2cc(C(c3nnnn3C(C)(C)C)N3CCc4ccccc4C3)c(=O)[nH]c2cc1OC (stereo unspecified)	N-glyco inh inconclusive, Wnt act 34
CCN1CCN(CCCNC(=O)c2ccc(/C=C3/Oc4ccccc4N(Cc4cccc(C)c4)C3=O)cc2)CC1	MITF TRPM1 inh 76 (no result: NSD2 inh, Wnt act)
COCc1cccc(N2C(=O)CC(C3C=C(C)C4C(=O)N(c5cccc(COC)c5)C(=O)C4C3)C2=O)c1 (stereo unspecified)	none
CCNC(=S)NNC(=O)c1cnccn1	none (no result: N-glyco inh, PfHsp90 set2, MITF TRPM1 HTS, Wnt act, MITF TRPM1 inh)
COc1ccc(OC)c(C(=O)CN2CCN(S(=O)(=O)c3ccc(Br)cc3)CC2)c1	none (no result: MITF TRPM1 HTS)
COc1ccc(Cl)cc1C(=O)NCCN(C)C	none
COc1ccc(Cc2nnc(NC(=O)C(C)C)s2)cc1	none (no result: MITF TRPM1 HTS)
CC(C)c1ccc(-n2c(-c3ccccc3)c[n+]3c2CCc2ccccc2-3)cc1	N-glyco inh inconclusive, MITF TRPM1 inh 88 (no result: NSD2 inh)
O=C(/C=C/c1ccc(-c2ccccc2[N+](=O)[O-])o1)c1ccco1	Wnt act 171.6
O=C(Nc1cc2c(cc1Cl)OCCCO2)c1ccc(F)cc1	Wnt act 51
COc1ccc(N2CCN(Cc3nc4cc(Cl)ccc4c(=O)[nH]3)CC2)cc1	none (no result: PfHsp90 set2)
CCCC(=O)NC(NC(=S)Nc1ccc(N=Nc2ccccc2)cc1)C(Cl)(Cl)Cl (stereo unspecified)	N-glyco inh 30
Cc1[nH]nc(Nc2ccc(C(C)C)cc2)c1[N+](=O)[O-]	MITF TRPM1 HTS 114
COc1ccc(C2=Nn3c(nnc3-c3ccccc3OC)SC2)cc1OC1CCOC1 (stereo unspecified)	MITF TRPM1 inh 63 (no result: NSD2 inh)
Cc1ccc(OCc2cc(C(=O)N3CCN(c4ccccc4)CC3)no2)cc1C	MITF TRPM1 HTS 83, Wnt act 36
O=C(Nc1ccc(O)cc1)c1cc2ccccc2c(=O)s1	MITF TRPM1 HTS 99.5
CCOc1ccc(NC(=S)Nc2cccc3ccccc23)cc1	Wnt act 31
COc1ccc(OC)c(Nc2cc3ccccc3c(=O)[nH]2)c1	N-glyco inh 32.6 (no result: NSD2 inh)
O=C(Nc1ccc(NC(=O)c2ccco2)nc1)c1cccc(F)c1	Wnt act 31
COc1cccc(OCc2cc(C(=O)N3CCN(C(C)=O)CC3)no2)c1	none
Cc1ccc(C)c(Nc2nc(N)c3ccccc3n2)c1	Wnt act 33
COc1ccc2c(c1)sc1nc(-c3ccccc3)cn12	MITF TRPM1 inh 91 (no result: Wnt act)
O=C(CCl)Nc1cn(-c2ccccc2)nc1-c1ccccc1	MITF TRPM1 inh 74
O=C1CNC(=S)N1CCc1ccc(O)c(O)c1	Wnt act 50 (no result: PfHsp90 set2, MITF TRPM1 HTS, MITF TRPM1 inh)
COCc1[nH]nc2c1C(c1cccc(C(F)(F)F)c1)N(c1ccccc1)C2=O (stereo unspecified)	none (no result: N-glyco inh, PfHsp90 set2, NSD2 inh, MITF TRPM1 HTS, MITF TRPM1 inh)
COCC(=O)OC/C(O)=C(\C#N)c1nc2ccccc2[nH]1	N-glyco inh 32.2
CC(C)(C)C(=O)NCc1ccc(C(=O)CSc2nnc3n2CCCCC3)s1	none (no result: PfHsp90 set2, MITF TRPM1 HTS, MITF TRPM1 inh)
CCCc1ccc(-c2ccc(/C=C/C(=O)O)cc2)nc1	MITF TRPM1 inh 86.0
O=C(c1nnc(-c2ccncc2)o1)c1ccccc1Cl	Wnt act 35.1
COc1ccccc1-c1ccc(OCCCN2CCC(C(O)(c3ccccc3)c3ccccc3)CC2)cc1	none (no result: N-glyco inh, PfHsp90 set2, NSD2 inh, MITF TRPM1 HTS, MITF TRPM1 inh)
CCCN1CCCCC(NC(=O)c2ccc3ccccc3c2)C1=O (stereo unspecified)	none (no result: N-glyco inh, PfHsp90 set2, NSD2 inh, MITF TRPM1 HTS, MITF TRPM1 inh)
COc1cc(OC)c(C(=O)O/N=C(\N)c2ccccn2)cc1OC	none
C[C@H](CO)N1C[C@H](C)[C@@H](CN(C)C(=O)c2ccccc2)OCc2cnnn2CCCC1=O	none (no result: PfHsp90 set2, NSD2 inh, MITF TRPM1 HTS, MITF TRPM1 inh)
Cc1ccc2c(CN3CCCCC3)cc(=O)oc2c1	none
Cc1ccc(OCCCn2c(=O)sc3ccccc32)cc1	none (no result: Wnt act)
CC(=O)c1cccc(NC(=O)Nc2ccc3c(c2)OCO3)c1	MITF TRPM1 HTS 119.5
COc1ccc(Nc2nc(N)nc(CSc3nnc(N)s3)n2)cc1	none (no result: MITF TRPM1 HTS, Wnt act)
CCCCOC(=O)Nc1ccc(C(=O)OC)cc1	Wnt act 53 (no result: PfHsp90 set2)
Cc1c(NC(=O)C(C)Oc2cccc(F)c2)c(=O)n(-c2ccccc2)n1C (stereo unspecified)	none
COC(=O)c1ccc2c(=O)n(Cc3ccco3)c(SCC(=O)Nc3cc(C)on3)nc2c1	N-glyco inh 62 (no result: NSD2 inh)
COC(=O)c1c(NC(=O)Nc2ccc(Cl)cc2)sc(C)c1C	none
O=C(Nc1ccc(Cl)cc1)C1CCCN(c2cnccn2)C1 (stereo unspecified)	none
CCc1nc2ccc(C(=O)NCCCN3CCCC3=O)cn2c1N(C)C(=O)Nc1ccccc1OC	none (no result: PfHsp90 set2, MITF TRPM1 HTS, MITF TRPM1 inh)
CCC(=O)NC(c1ccc(C)cc1)c1ccc2cccnc2c1O (stereo unspecified)	PfHsp90 set2 112, MITF TRPM1 inh inconclusive (no result: MITF TRPM1 HTS)
COc1ccccc1-c1ccc2c(c1)[C@@H]1C[C@H]3[C@@H](CN1CC2)[C@H](C)ON3C	none (no result: N-glyco inh, PfHsp90 set2, NSD2 inh, MITF TRPM1 HTS, MITF TRPM1 inh)
O=C(Cn1nnc(-c2cccs2)n1)NCc1cccs1	none
O=[N+]([O-])c1ccc(S(=O)(=O)c2cccc(C(F)(F)F)c2)nc1	PfHsp90 set2 81, MITF TRPM1 inh 83 (no result: NSD2 inh, MITF TRPM1 HTS, Wnt act)

Assay outcomes from PubChem BioAssay.
